Screening data from PubChem BioAssay.
Pf growth 96h – P. falciparum growth inhibition at 96 hours | 320,000 compounds, 6.9% hits | Potency, µM (highest dose often 28.7 µM), for inactives: at the highest dose activity change, negative = inhibition, usual class: inhibitors | P. falciparum luciferase reporter growth, 96 h | AID 504834; also: potency is read from the fitted curve at half-maximal effect; % is scaled to controls: 0 for no effect and ±100 for the full control effect
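P. falciparum expressing integrated firefly luciferase grown in erythrocytes (2% hematocrit, 0.05% parasitemia final) with compounds for 96 hours at 37 C, 5% CO2. Growth inhibition read as loss of luminescence after adding luciferase detection reagent.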
SARS PLpro yeast – inhibitors of SARS-CoV papain-like protease in yeast; S. cerevisiae expressing SARS-CoV PLpro, growth rescue; Potency, µM (highest dose often 32.9 µM), for inactives: at the highest dose activity, positive = growth rescue, hits mostly activators; 330,000 compounds, 0.19% hits; calls by dose curve; also: potency is read from the fitted curve at half-maximal effect; 0% is about no effect; nearly all actives have a fitted effect of over 55% in size
Shiga toxin inh – blocks Shiga toxin action in Vero cells; Vero cells, Shiga toxin protein synthesis inhibition reporter; inhibition, % at 38.7 µM; AID 2315; 290,000 compounds, 9.2% hits; in the data active = inhibition mostly above about 28%, no sharp cut-off; inactive = mostly below about 43%; also: 0% is about no effect
Pf growth 48h – P. falciparum growth inhibition at 48 hours (one generation); AID 504832; Potency, µM (top dose mostly 28.7 µM), for inactives: at the top dose activity change, negative = inhibition, actives largely listed as inhibitors; P. falciparum luciferase growth in erythrocytes, 48 h; 310,000 compounds, 5.9% hits; also: potency is read from the fitted curve at half-maximal effect; % is scaled to controls: 0 for no effect and ±100 for the full control effect
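Here the parasites carry a stable luciferase gene and grow inside erythrocytes in Albumax-based RPMI medium with compound for one erythrocytic cycle. Activity is scored as loss of luminescent signal.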
AMA1-RON2 inh – disrupts binding of P. falciparum AMA1 to RON2. AlphaScreen AMA1-biotinylated RON2 peptide binding. Potency, µM (series often up to 58.2 µM), without a hit: at the top dose activity change, negative = inhibition, actives largely listed as inhibitors. 360,000 compounds, 0.2% hits. AID 720542;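 also: potency is read from the fitted curve at half-maximal effect; 0% = vehicle wells and -100% = peptide control; nearly all actives have a fitted effect of over 45% in size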
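AMA1 (3D7) with his tag at 25 nM final met compounds first, then biotinylated RON2 peptide at 25 nM; detection used donor plus acceptor beads, 10 µg/mL apiece, read by AlphaScreen after 30 min at room temperature.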
Cycloheximide cs – counter-screen hit for Shiga toxin inhibitors, cycloheximide. cell reporter, cycloheximide protein synthesis inhibition counterscreen. max response, %. 300,000 compounds, 12% hits. AID 2314; in the data active = max response mostly above about 13%, no sharp cut-off; inactive = mostly below about 14%; also: read at 38.3 µM for the half of the compounds with a filed dose; 0% is about no effect
Active calls of the source: *; u = inconclusive; x = no result given; + = active, no number; [ ] = dose if it differs, or a comment. Sampled rows, rich in hits. Any-hit rate of the full collection: about 19%. Unless noted, calls follow the shape of the dose curve; as a rule, active = well fitted curve in the direction sought with a large enough effect; inconclusive = small, poorly fitted or top-dose-only effect, or another doubt; inactive = no such curve, though single readings can be large; an effect the other way counts as inactive or inconclusive.

SMILES	Pf growth 96h	SARS PLpro yeast	Shiga toxin inh	Pf growth 48h	AMA1-RON2 inh	Cycloheximide cs
O=C(N/N=C/c1ccc(F)cc1)c1sccc1OCc1ccc(F)cc1	u	u	51	-28%	5%	13
Cn1c(=O)c2c(nc(CN3CCN(C(c4ccccc4)c4ccccc4)CC3)n2CC(N)=O)n(C)c1=O	u	7%	41	x	19%	-5
Cc1ccc(C(=O)N2CCN(S(=O)(=O)N3CCCCC3)CC2)cc1	10µM*	u	-12	14%	7%	11
Cc1ccc(C=C(C#N)C(=O)c2ccccc2)cc1	x	x	x	x	17%	x
c1ccc(N(c2ccccc2)c2nc(N3CCCC3)nc(-n3ccnc3)n2)cc1	u	-15%	4	5.9µM*	-3%	16
CCN(C(=O)Cn1nc(C)c([N+](=O)[O-])c1C)C1CCS(=O)(=O)C1 (centres undefined)	26%	3%	x	-9%	11%	x
CCOc1ccc(NS(=O)(=O)c2ccc(C(=O)NCC3(N(C)C)CCCCC3)cc2)cc1	9.3µM*	-2%	x	8.3µM*	0%	x
Cc1ccc(N2C(=O)C(Cl)=C(N3CCN(C)CC3)C2=O)c(C)c1	2.6µM*	-1%	1	u	-4%	-3
CCc1ccc(OCC(=O)NNC(=O)c2ccc(NC(=O)C3CC3)cc2)cc1	25%	-3%	-19	2%	16%	1
CCNC(=S)N(Cc1ccc2c(c1)OCO2)C1CC(=O)N(c2ccc(F)cc2)C1=O (centres undefined)	u	-3%	0	9.3µM*	-13%	0
CCn1cc(C(=O)N[C@@H](CCSC)C(=O)NC(C)(C)CO)c(=O)c2cc3c(cc21)OCO3	1.5µM*	2%	-7	1.9µM*	6%	-1
O=C(CSc1nc2ccccc2[nH]1)Nc1ccccc1N1CCOCC1	x	-2%	-8	-29%	6%	-4
CNS(=O)(=O)c1ccc2c(c1)oc(=O)c1cc(S(=O)(=O)NC)ccc12	8%	0%	30	19%	12%	10
Cc1cccc2cc(CN(CCN3CCOCC3)C(=O)NCc3ccccc3)c(=O)[nH]c12	143%	10%	-19	2%	0%	2
C(=N\Nc1ncnc2nc[nH]c12)/c1cccs1	270%	-1%	111*	101%	102%	41*
CC1(C)Nc2ccccc2N(Cc2ccc([N+](=O)[O-])cc2)C1=O	u	-4%	-11	-12%	-26%	-2
CN(C(=O)c1ccc(COc2ccccc2Cl)o1)c1ccccc1	u	-3%	17	u	16%	15
COc1ccccc1C(=O)Nc1ccc2c(c1)CCCN2C(=O)c1cccs1	2%	-66%	25	-3%	-17%	22
COc1ccccc1C(=O)N(Cc1sccc1C)C1CCS(=O)(=O)C1 (centres undefined)	2.1µM*	-10%	-3	2%	-8%	-9
CCCCc1cc(=O)oc2c(CN(C)C)c(O)ccc12	-22%	-1%	-9	u	-1%	-2
CCC(=O)O[C@@H](OP(=O)(CCCCc1ccccc1)CC(=O)N1C[C@H](C2CCCCC2)C[C@H]1C(=O)O)C(C)C (some centres undefined)	5.4µM*	x	x	-10%	x	x
Cn1c(=O)c(C(=O)CN2CCCCCC2)c(N)n(Cc2ccccc2)c1=O	u	0%	-14	u	-16%	1
CC1CCC2(CC1)OCC1(CCC3(COC4(CCC(C)CC4)OC3)C1=O)CO2 (centres undefined)	30%	1%	-4	-2%	u	-2
COc1ccc(NC(=O)CCc2nc(-c3ccc(C)cc3)no2)c(OC)c1	-4%	6%	-14	10%	-6%	-1
O=C(c1cc(-c2ccc(Cl)cc2)n(-c2ccc(Cl)cc2Cl)n1)N1CCOCC1	16%	-3%	9	-26%	-6%	-1
SMILES	Pf growth 96h	SARS PLpro yeast	Shiga toxin inh	Pf growth 48h	AMA1-RON2 inh	Cycloheximide cs
COc1ccc(N2CCN(C(=O)CCc3nnc4ccc(N5CCCC5)nn34)CC2)cc1	12µM*	-1%	2	u	-6%	1
O=[N+]([O-])c1ccc(C23CC4CC(CC(O)(C4)C2)C3)cc1	82%	u	63*	122%	x	39*
Cc1nc(/C=C/c2ccccc2)[nH]c(=O)c1-c1ccccc1	241%	13%	94*	184%	-12%	33*
CC1C(=O)N(Cc2ccc(F)cc2)c2ccccc2N1C(=O)c1c(F)cccc1F (centres undefined)	12µM*	-6%	3	u	-3%	-3
O=C(NC1CC1)c1cc2cc3ccccc3nc2s1	13µM*	15%	99*	-21%	-3%	41*
Cc1cc(NC(=O)CS(=O)(=O)c2cn(Cc3cccc(Br)c3)c3ccccc23)no1	x	x	x	x	-14%	x
CSc1oc(-c2ccccc2)nc1S(=O)(=O)c1ccc(F)cc1	x	-4%	-5	-22%	4%	-3
O=C(CSc1ccc([N+](=O)[O-])cn1)Nc1ccccc1N1CCOCC1	4%	-7%	19	u	0%	-1
COC(=O)C(C)Sc1nnc(Cc2cc(=O)[nH]c(=O)[nH]2)n1-c1ccc(OC)cc1 (centres undefined)	0.83µM*	-2%	-10	x	-4%	1
Cc1ccc(N(C)C(=O)CCS(=O)(=O)c2ccc3c(c2)oc(=O)n3C)cc1	15µM*	-2%	11	21%	-7%	-2
CN(C)S(=O)(=O)Oc1ccc(C(=O)Nc2cccc(C(F)(F)F)c2)cc1	1.7µM*	3%	18	u	0%	14
Nc1ccc2ccc(O)cc2c1	x	x	x	x	0%	x
COc1ccccc1OCc1nc2ccccc2n1C	u	-2%	134*	103%	-22%	51*
CS(=O)(=O)N1CCN(c2ccccc2NC(=O)c2ccc(-c3ccc(Cl)cc3Cl)o2)CC1	x	-4%	14	12µM*	-4%	10
CC(=O)OCC1=C[C@H]2[C@@H]3C(C)(C)[C@]3(OC(C)=O)C[C@@H](C)[C@]2(O)[C@@H]2C=C(C)C(=O)[C@@]2(O)C1	x	x	-3	x	x	11
Cn1c(/C=C/c2ccc([N+](=O)[O-])o2)nc2ccccc2c1=O	u	-20%	19	u	9%	1
COc1ccccc1-c1ccc(NC2CCCC2)nn1	u	-24%	55*	89%	-2%	24*
CCCN(CCC)S(=O)(=O)c1ccc(C(=O)Nc2ccc(S(=O)(=O)Nc3nnc(CC)s3)cc2)cc1	u	2%	-7	12µM*	0%	-1
COc1cccc(OC)c1C(=O)Nc1ccncc1	x	x	x	x	6%	x
CN(C)c1ccc(/C=C2\CCCCC2=O)cc1	322%	-16%	28	231%	16%	14*
